BL2 CD40 inh: CD40 pathway inhibition in BL2 cells. 0.94% of 83,000 active. BL2 NF-kB luciferase reporter, CD40L-induced, 4 h. inhibition, % at 10 µM. AID 1053188;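 active means mean inhibition of at least 50% with a set share of replicates also reaching that level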;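 further: 0% = neutral control wells and 100% = IKK inhibitor VII at 50 µM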
Active calls of the source: *; [ ] = remark or other dose. This excerpt belongs to a sample that is enriched for hits.

Results for CC1Cc2ccccc2N1C(=O)c1cnc2n(c1=O)CCS2 (stereo not given) ?
BL2 CD40 inh: 0.6

Results for O=C([C@@H]1[C@@H](CO)[C@@H]2Cn3c(cccc3=O)[C@@H]2N1C(=O)C1CCCC1)N1CCOCC1 ?
BL2 CD40 inh: -0.3

Results for c1ccc(-c2noc(-c3cccnc3)n2)nc1 ?
BL2 CD40 inh: -3.5

What do the screens show for `O=C(C1CC1)N1C[C@@H]2[C@H](c3ccccc31)[C@H](CO)N2C(=O)Nc1cccc(F)c1`?
BL2 CD40 inh: 8.1

Results for N#Cc1cnc(Nc2nc3ccccc3o2)nc1-c1ccccc1 ?
BL2 CD40 inh: -19.8

How did NC1=NC2(CCCCC2)n2c(nc3ccccc32)N1 do in these assays?
BL2 CD40 inh: -9.2

How did COc1ccc(S(=O)(=O)N(C)C[C@H]2OCc3cn(nn3)CCCC(=O)N([C@@H](C)CO)C[C@H]2C)cc1 do in these assays?
BL2 CD40 inh: -1.8[25 µM]

What do the screens show for `c1ccc(-c2nc(NCc3ccco3)c3ccccc3n2)nc1`?
BL2 CD40 inh: 53.0*

How did C[C@@H]1CN([C@H](C)CO)C(=O)c2cccc(NS(=O)(=O)c3ccc(Cl)cc3)c2O[C@H]1CN(C)S(=O)(=O)c1cccs1 do in these assays?
BL2 CD40 inh: 11.0

Results for O=C1c2ccccc2-c2c1c1ccccc1c(=O)n2CCO ?
BL2 CD40 inh: -181.9

How did CCN(CC(=O)Nc1ccc(NC(C)=O)cc1)C(=O)C1CCCN(C(=O)c2ccc(Cl)cc2)C1 (stereo not given) do in these assays?
BL2 CD40 inh: 28.4*

What do the screens show for `O=C(CNCCO)N1N=C(c2cccs2)CC1c1cccs1` (stereo not given)?
BL2 CD40 inh: 30.5*

Results for O=C(c1ccccc1)N1CCN(C2CCCCCC2)CC1 ?
BL2 CD40 inh: -3.4

What do the screens show for `COc1ccccc1-c1ccc2n(c1=O)C[C@H]1[C@H](CO)[C@@H](C(=O)N[C@H](C)c3ccccc3)[C@@H]2N1C`?
BL2 CD40 inh: -13.9[25 µM]

How did CNC(=O)OCc1nc(SSC(C)(C)C)n(C)c1COC(=O)NC do in these assays?
BL2 CD40 inh: 96.1*

How did CC(C)[C@@H]1C(=O)NCCC=CC[C@@H](C)Oc2ccccc2C(=O)N1C (mixture of isomers) do in these assays?
BL2 CD40 inh: 0.5[25 µM]

How did CC(C)C#Cc1ccc([C@H]2[C@@H](CO)N3C(=O)CN(C(=O)c4ccc5c(c4)OCO5)C[C@H]23)cc1 do in these assays?
BL2 CD40 inh: 7.7[25 µM]

What do the screens show for `CC(=O)C1CCC2C3CCC4CC(OC(=O)CCC(=O)O)CCC4(C)C3C(=O)CC12C` (stereo not given)?
BL2 CD40 inh: 10.9

What do the screens show for `COc1ccc2c3c([nH]c2c1)[C@@H](CO)N(Cc1cccc(F)c1)CC31CCN(C(C)=O)CC1`?
BL2 CD40 inh: 7.7[25 µM]

How did NS(=O)(=O)c1ccc(Sc2nc3ccccc3s2)c([N+](=O)[O-])c1 do in these assays?
BL2 CD40 inh: 80.9*

How did O=C(NCC1CC1)[C@H]1[C@H](CO)[C@H]2Cn3c(cccc3=O)[C@H]2N1CCC(F)(F)F do in these assays?
BL2 CD40 inh: 10.8[25 µM]

Results for COc1ccc(C(=O)C=Cc2ccc(OCc3ccccc3)c(OC)c2)cc1OC ?
BL2 CD40 inh: -16.0

What do the screens show for `C/C=C/c1ccc(C2[C@@H]3CN(C(=O)Nc4ccccc4F)C[C@H]2N3)cc1` (stereo not given in full)?
BL2 CD40 inh: -3.8[25 µM]

How did O=C(c1ccc(S(=O)(=O)Nc2ccccc2Cl)cc1)N1CCOCC1 do in these assays?
BL2 CD40 inh: 7.1

How did C[C@H]1CN([C@@H](C)CO)C(=O)c2c(c3ccccc3n2C)-c2ccccc2CO[C@@H]1CN(C)S(=O)(=O)c1cccs1 do in these assays?
BL2 CD40 inh: 8.8[25 µM]

How did CC(=O)N(C)c1ccc(NS(=O)(=O)Cc2ccccc2)cc1 do in these assays?
BL2 CD40 inh: 7.7

What do the screens show for `COc1ccc(/C=C2/CCC(CN3CCOCC3)C2=O)cc1` (stereo not given)?
BL2 CD40 inh: 73.7*

What do the screens show for `COc1ccc(-c2ccc3c(c2)[C@@H]2[C@@H](CCN2C(=O)C2CC2)[C@H](CO)N3C)cc1`?
BL2 CD40 inh: 40.1

How did N#Cc1ccc(-c2ccc(C3[C@@H]4CN(C(=O)c5ccc6c(c5)OCO6)C[C@H]3N4)cc2)cc1 (stereo not given in full) do in these assays?
BL2 CD40 inh: 2.3

What do the screens show for `O=S(=O)(CCSc1ccccn1)c1nc2ccccc2s1`?
BL2 CD40 inh: 58.6*

Results for COc1ccc(CN2[C@@H](CO)[C@@H]3c4ccccc4N(C(=O)c4ccccc4)C[C@@H]32)cc1 ?
BL2 CD40 inh: 6.3

Results for COc1ccccc1CN1[C@@H]2CN(C(=O)C3CC3)c3ccccc3[C@@H]2[C@@H]1CO ?
BL2 CD40 inh: 2.0

Results for COc1cc(C=CC(=O)c2cc(OC)c(OC)c(OC)c2)cc(OC)c1OC ?
BL2 CD40 inh: 65.0*

Results for Cc1cc(N)c2ccccc2n1 ?
BL2 CD40 inh: 3.4

What do the screens show for `COc1ccccc1-c1cnn2c(NCCc3ccccc3)cc(C)nc12`?
BL2 CD40 inh: -52.9

Results for C[C@H]1CN(C)C(=O)Cc2ccccc2O[C@H]1CN(C)C ?
BL2 CD40 inh: -81.3

Results for COc1ccc2c3c(n(C)c2c1)[C@@H](CO)N(C(=O)Nc1ccc(F)cc1)CC31CN(C(=O)CN2CCOCC2)C1 ?
BL2 CD40 inh: 4.2[25 µM]

What do the screens show for `C[C@@H]1CCCCO[C@H](CN(C)CC2CCCCC2)[C@H](C)CN([C@@H](C)CO)C(=O)c2cc(NC(=O)Nc3ccc(C(F)(F)F)cc3)ccc2O1`?
BL2 CD40 inh: 55.0*[25 µM]

What do the screens show for `CCCNC(=O)N1[C@@H](C#N)[C@@H](c2ccc(C3=CCCCC3)cc2)[C@@H]1CO`?
BL2 CD40 inh: 22.4[25 µM]

Results for O=C(Nc1nnc(C2CCCCC2)s1)C1CC(=O)N(c2ccccc2)C1 (stereo not given) ?
BL2 CD40 inh: 13.1

Results for CO[C@H](CN(C)S(=O)(=O)c1ccc(F)cc1)[C@@H](C)CN(C(=O)Nc1ccccc1F)[C@H](C)CO ?
BL2 CD40 inh: -11.8

What do the screens show for `O=C(NC1CCCC1)[C@H]1[C@H](CO)[C@H]2Cn3c(cccc3=O)[C@@H]1N2CC1CCCC1`?
BL2 CD40 inh: -0.1[25 µM]

How did N#C[C@H]1[C@@H](c2ccc(-c3cccc(F)c3)cc2)[C@H](CO)N1C(=O)NC1CCCC1 do in these assays?
BL2 CD40 inh: -3.2[25 µM]

Results for O=C(CN1CCCC1)N1c2ccccc2C=Cc2ccccc21 ?
BL2 CD40 inh: 11.2

From PubChem BioAssay
